Experimental data as given in publication PMC5540273 (PLoS ONE, 2017).

The molecules below were run on CAMK1B. Settings: concentration: 1 μM, replicates: in singlicate; n = 1.
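Note: KINOMEscan kinase panel screen.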

Point of comparison: `Nc1ncnc2c1ncn2-c1cccc2ccccc12` [SKF-97184], “%Inh” value 27%. Against it:
- Cc1cccc(-c2cc(-c3c[nH]nc3-c3ccccn3)ccn2)c1 [GW679395] — lower, 5%
- COc1ccc(-c2coc3ccc(-c4nnc(SCc5cccc(C#N)c5)o4)cc23)cc1 — lower, 6%
- COc1ccc(CNC(=O)NC2CCN(c3ccnc(Nc4ccc(F)cc4)n3)C2)cc1 (stereo not drawn) [GSK1379706] — lower, 0%
- COc1cc2ncn(-c3cc(OCc4ccncc4Br)c(C(N)=O)s3)c2cc1OC [GW854278] — lower, 0%
- Cc1nnc(-c2ccc(C)c(-c3ccc(C(=O)O)cc3)c2)o1 [GW608005] — lower, 8%
- COc1cc2ncn(-c3cc(OCCCc4ccccc4)c(C(N)=O)s3)c2cc1OC [GSK205189] — lower, 0%
- Cc1cc(Nc2nc(-c3cccc(C)n3)nc3ccccc23)ccn1 [GW872411] — lower, 0%
- Cc1ccc(-c2ccc3c(ccc4sc5c(c43)NC[C@@H](C)N=C5N(C)C)n2)cn1 — lower, 0%
- CCc1ccc(-c2ccc3c(c2)-c2nn(C)cc2S(=O)(=O)N3C)cc1 — lower, 0%
- Nc1n[nH]c2ncc(-c3ccccc3)cc12 [SB-517081] — higher, 58%
- O=C(NCCNc1ccnc(Nc2ccc(F)cc2)n1)Nc1ccc2c(c1)OCO2 [GSK1379882] — lower, 0%
- O=C(Nc1n[nH]c2nc(-c3ccccc3)c(Br)cc12)C1CC1 [SB-708998] — lower, 26%
- Cl.NS(=O)(=O)c1cccc(Nc2cc(-c3ccc(F)cc3)n[nH]2)c1 [GW824645] — lower, 0%
- O=C(Nc1ccc2c(c1)OCO2)NC1CCN(c2ccnc(NCc3ccc(F)cc3)n2)CC1 [GSK1379859] — lower, 0%
- CC(C)(C)c1ccc(C(=O)Nc2cn3cc(-c4ccccc4)ccc3n2)cc1 — lower, 6%
- C[C@@H]1CC[C@H](C(=O)NC2CCCCC2)CN1c1cc(-c2ccc3c(N)n[nH]c3c2)nc(N)n1 [GSK2291363] — lower, 2%
- O=C(Nc1n[nH]c2nc(-c3ccccc3)c(Cl)cc12)C1CC1 [SB-734909] — lower, 0%
- COC(=O)c1c(-c2ccccc2)c2cc(Br)ccc2c(=O)n1Cc1ccc(NC(=O)CCC(=O)O)cc1 — higher, 38%
- O=C(Nc1n[nH]c2cc(-c3ccccc3F)ccc12)C1CC1 [SB-733371] — lower, 0%
- Cc1nc(N(C)[C@H]2CN(C(=O)CC#N)CC[C@H]2C)c2cc[nH]c2n1 — lower, 0%
- Cc1nn2c(=O)cc(N3CCOCC3)nc2n1Cc1cccc(Cl)c1Cl [GSK2342769] — higher, 28%
- Cc1cccc(-c2nc(Nc3ccc4c(cnn4C)c3)c3ccccc3n2)n1 [GW876731] — lower, 0%
- FC(F)(F)c1ccc(-c2ncn(CCCN3CCOCC3)c2-c2ccncc2)cc1 [SB-217780] — higher, 35%
- COc1cc(Nc2ccnc3ccc(C(F)(F)F)cc23)cc(OC)c1OC [GW577382] — higher, 38%
- CCS(=O)c1ccc(-c2coc3ccc(-c4nnc(C)o4)cc23)cc1 (stereo not drawn) — lower, 5%
- O=c1cc(N2CCOCC2)nc2n(Cc3ccc(F)c(Cl)c3)ccn12 [GSK2297099] — higher, 32%
- CCC(=O)c1c(-c2ccccc2)c2cc(Cl)ccc2c(=O)n1Cc1cc(S(C)(=O)=O)n(CCC(C)(C)O)n1 — lower, 0%
- Cn1c(=O)c(F)c(Nc2ccc(I)cc2F)c2c(=O)n(OC[C@H](O)CO)cnc21 — lower, 0%
- COc1cc(OC)cc(-c2cc3cnc(N)nc3nc2NC(=O)NC(C)(C)C)c1 — lower, 0%
- Fc1cccc(CSc2nnc(-c3ccc4c(c3)CCO4)o2)c1 — lower, 0%
- COc1cc(Nc2nccc(N3CCC(NC(=O)C4COc5ccccc5O4)C3)n2)cc(OC)c1OC (stereo not drawn) [GSK1379761] — lower, 25%
- O=C1NC(=O)C(c2ccccc2)=C1Nc1cccc(O)c1 [SB-390534] — lower, 0%
- CN(C)c1cc(-c2ccc3c(N)n[nH]c3c2)nc(N)n1 [GSK2219329] — lower, 0%
- Cc1ccc(Oc2ccc(Nc3ncnc4cc[nH]c34)cc2C)cn1 — lower, 0%
- CN1C(=O)C(Nc2ccccc2)=C(c2ccccc2)C1=O [SB-300079] — lower, 0%

The molecules below were run on CAMK1D. Settings: concentration: 1 μM, replicates: in singlicate; n = 1.

Point of comparison: `Cc1ccc(Oc2ccc(Nc3ncnc4cc[nH]c34)cc2C)cn1`, “%Inh” value 34%. Against it:
- Cc1cccc(-c2cc(-c3c[nH]nc3-c3ccccn3)ccn2)c1 [GW679395] — lower, 10%
- COc1ccc(-c2coc3ccc(-c4nnc(SCc5cccc(C#N)c5)o4)cc23)cc1 — lower, 23%
- COc1ccc(CNC(=O)NC2CCN(c3ccnc(Nc4ccc(F)cc4)n3)C2)cc1 (stereo not drawn) [GSK1379706] — lower, 4%
- COc1cc2ncn(-c3cc(OCc4ccncc4Br)c(C(N)=O)s3)c2cc1OC [GW854278] — lower, 0%
- Cc1nnc(-c2ccc(C)c(-c3ccc(C(=O)O)cc3)c2)o1 [GW608005] — lower, 4%
- COc1cc2ncn(-c3cc(OCCCc4ccccc4)c(C(N)=O)s3)c2cc1OC [GSK205189] — lower, 16%
- Cc1cc(Nc2nc(-c3cccc(C)n3)nc3ccccc23)ccn1 [GW872411] — lower, 0%
- Cc1ccc(-c2ccc3c(ccc4sc5c(c43)NC[C@@H](C)N=C5N(C)C)n2)cn1 — lower, 0%
- CCc1ccc(-c2ccc3c(c2)-c2nn(C)cc2S(=O)(=O)N3C)cc1 — lower, 5%
- Nc1n[nH]c2ncc(-c3ccccc3)cc12 [SB-517081] — higher, 40%
- Nc1ncnc2c1ncn2-c1cccc2ccccc12 [SKF-97184] — lower, 10%
- O=C(NCCNc1ccnc(Nc2ccc(F)cc2)n1)Nc1ccc2c(c1)OCO2 [GSK1379882] — lower, 9%
- O=C(Nc1n[nH]c2nc(-c3ccccc3)c(Br)cc12)C1CC1 [SB-708998] — lower, 4%
- Cl.NS(=O)(=O)c1cccc(Nc2cc(-c3ccc(F)cc3)n[nH]2)c1 [GW824645] — lower, 0%
- O=C(Nc1ccc2c(c1)OCO2)NC1CCN(c2ccnc(NCc3ccc(F)cc3)n2)CC1 [GSK1379859] — lower, 16%
- CC(C)(C)c1ccc(C(=O)Nc2cn3cc(-c4ccccc4)ccc3n2)cc1 — lower, 0%
- C[C@@H]1CC[C@H](C(=O)NC2CCCCC2)CN1c1cc(-c2ccc3c(N)n[nH]c3c2)nc(N)n1 [GSK2291363] — lower, 29%
- O=C(Nc1n[nH]c2nc(-c3ccccc3)c(Cl)cc12)C1CC1 [SB-734909] — lower, 0%
- COC(=O)c1c(-c2ccccc2)c2cc(Br)ccc2c(=O)n1Cc1ccc(NC(=O)CCC(=O)O)cc1 — lower, 12%
- O=C(Nc1n[nH]c2cc(-c3ccccc3F)ccc12)C1CC1 [SB-733371] — lower, 0%
- Cc1nc(N(C)[C@H]2CN(C(=O)CC#N)CC[C@H]2C)c2cc[nH]c2n1 — lower, 15%
- Cc1nn2c(=O)cc(N3CCOCC3)nc2n1Cc1cccc(Cl)c1Cl [GSK2342769] — lower, 8%
- Cc1cccc(-c2nc(Nc3ccc4c(cnn4C)c3)c3ccccc3n2)n1 [GW876731] — lower, 0%
- FC(F)(F)c1ccc(-c2ncn(CCCN3CCOCC3)c2-c2ccncc2)cc1 [SB-217780] — lower, 23%
- COc1cc(Nc2ccnc3ccc(C(F)(F)F)cc23)cc(OC)c1OC [GW577382] — lower, 14%
- CCS(=O)c1ccc(-c2coc3ccc(-c4nnc(C)o4)cc23)cc1 (stereo not drawn) — lower, 23%
- O=c1cc(N2CCOCC2)nc2n(Cc3ccc(F)c(Cl)c3)ccn12 [GSK2297099] — lower, 9%
- CCC(=O)c1c(-c2ccccc2)c2cc(Cl)ccc2c(=O)n1Cc1cc(S(C)(=O)=O)n(CCC(C)(C)O)n1 — lower, 0%
- Cn1c(=O)c(F)c(Nc2ccc(I)cc2F)c2c(=O)n(OC[C@H](O)CO)cnc21 — lower, 8%
- COc1cc(OC)cc(-c2cc3cnc(N)nc3nc2NC(=O)NC(C)(C)C)c1 — lower, 0%
- Fc1cccc(CSc2nnc(-c3ccc4c(c3)CCO4)o2)c1 — lower, 0%
- COc1cc(Nc2nccc(N3CCC(NC(=O)C4COc5ccccc5O4)C3)n2)cc(OC)c1OC (stereo not drawn) [GSK1379761] — lower, 8%
- O=C1NC(=O)C(c2ccccc2)=C1Nc1cccc(O)c1 [SB-390534] — lower, 0%
- CN(C)c1cc(-c2ccc3c(N)n[nH]c3c2)nc(N)n1 [GSK2219329] — lower, 9%
- CN1C(=O)C(Nc2ccccc2)=C(c2ccccc2)C1=O [SB-300079] — lower, 0%
